The source of these data is PubChem BioAssay.

The subject of assay [1] is transactivating tegument protein VP16 (Human herpesvirus 1). As to the kind of experiment: compounds suppressing VP16-driven luciferase signal – cell-based, luminescence, single concentration, counter-screen for SRC2 inhibitor project (AID 652007). The settings on record: cell-based VP16 transactivation luciferase reporter, at 8.9 µM, stronger effect = higher value. A general note: Counterscreens check selectivity or assay interference.

The target of assay [2] is Nuclear receptor coactivator 2 (Homo sapiens) (UniProt Q15596). As to the kind of experiment: inhibition of GAL4-SRC2 driven luciferase expression – cell-based, luminescence, HEK293, triplicate, confirmation (AID 652008;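 active means mean inhibition above 46.5%, the solvent-only control mean plus 3 SD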;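 further: 0% = DMSO-treated cells and 100% = Gossypol at 36 µM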). The conditions noted are these: HEK293 GAL4-SRC2 luciferase reporter, at 8.9 µM, stronger effect = higher value. On the technique in general: In a reporter assay the amount or activity of a reporter protein is the signal.

Calls of active or inactive are those of the source. Unless noted, no stated cut-off is given here; in the data, active means inhibition above about 36%; inactive means the rest.

Sequence of Nuclear receptor coactivator 2 (Homo sapiens) (Q15596 whole entry, looked up, the tested form may be a part): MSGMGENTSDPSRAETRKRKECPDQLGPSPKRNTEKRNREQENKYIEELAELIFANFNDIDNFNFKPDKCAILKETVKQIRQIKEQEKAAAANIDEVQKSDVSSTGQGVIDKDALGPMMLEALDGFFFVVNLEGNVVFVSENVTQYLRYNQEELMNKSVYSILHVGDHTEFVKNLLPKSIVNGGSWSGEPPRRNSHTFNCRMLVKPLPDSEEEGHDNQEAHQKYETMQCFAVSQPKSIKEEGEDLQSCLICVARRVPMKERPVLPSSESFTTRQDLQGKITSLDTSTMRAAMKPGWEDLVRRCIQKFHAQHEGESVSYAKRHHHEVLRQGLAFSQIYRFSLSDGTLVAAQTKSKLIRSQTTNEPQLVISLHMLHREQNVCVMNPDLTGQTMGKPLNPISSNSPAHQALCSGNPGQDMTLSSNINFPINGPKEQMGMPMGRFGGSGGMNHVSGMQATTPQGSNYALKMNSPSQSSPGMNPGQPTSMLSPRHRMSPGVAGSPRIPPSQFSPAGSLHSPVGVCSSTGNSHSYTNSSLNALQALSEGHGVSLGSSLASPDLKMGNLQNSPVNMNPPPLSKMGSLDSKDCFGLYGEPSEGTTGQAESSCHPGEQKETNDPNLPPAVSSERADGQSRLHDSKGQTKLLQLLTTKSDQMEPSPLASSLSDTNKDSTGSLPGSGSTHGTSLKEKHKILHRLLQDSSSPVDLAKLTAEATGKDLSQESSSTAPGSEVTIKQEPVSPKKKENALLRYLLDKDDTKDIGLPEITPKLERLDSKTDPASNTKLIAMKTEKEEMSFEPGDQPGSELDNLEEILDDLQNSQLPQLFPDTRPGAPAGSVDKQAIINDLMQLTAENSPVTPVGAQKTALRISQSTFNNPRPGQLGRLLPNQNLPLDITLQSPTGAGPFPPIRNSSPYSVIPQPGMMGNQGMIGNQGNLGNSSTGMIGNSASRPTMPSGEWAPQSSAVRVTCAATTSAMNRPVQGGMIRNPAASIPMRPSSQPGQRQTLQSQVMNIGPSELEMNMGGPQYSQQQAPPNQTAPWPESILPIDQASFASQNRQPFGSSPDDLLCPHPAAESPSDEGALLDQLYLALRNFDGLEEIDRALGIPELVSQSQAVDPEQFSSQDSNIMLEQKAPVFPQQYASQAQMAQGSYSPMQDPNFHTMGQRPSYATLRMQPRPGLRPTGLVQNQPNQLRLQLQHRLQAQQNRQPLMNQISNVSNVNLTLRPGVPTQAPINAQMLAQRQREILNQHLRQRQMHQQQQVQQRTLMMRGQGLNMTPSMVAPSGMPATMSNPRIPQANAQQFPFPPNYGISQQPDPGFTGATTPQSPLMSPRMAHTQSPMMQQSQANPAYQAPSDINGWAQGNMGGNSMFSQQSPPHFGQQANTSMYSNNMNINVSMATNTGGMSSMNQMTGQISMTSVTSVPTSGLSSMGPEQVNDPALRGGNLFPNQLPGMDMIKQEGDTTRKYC

Turning to `O=C(O)CCC(=O)Nc1ccc(C(=O)OC2CCCCC2)cc1`, the inhibition in assay [1] was 11.1% (inactive); in assay [2], 29.4% (inactive).
Taken in the same sequence, the figures for `O=C(OC12CCCN(C1)/C(=C/c1ccncc1)C2)c1ccc(Cl)cc1` (centres undefined) were -7.98% (inactive) and 25.9% (inactive).
Taken in the same sequence, the figures for `COc1ccc(C#Cc2ccc3c(c2)[C@H]2[C@H](CCN2S(=O)(=O)c2ccccc2F)[C@H](CO)N3C)cc1` were -5.48% (inactive) and 8.22% (inactive).
Taken in the same sequence, the figures for `O=C(NC1CCCC1)C(c1ccccc1)n1c(CSCCOc2ccccc2)nc2ccccc21` (centres undefined) were 47.1% (active) and 80.3% (active).
As for `COc1ccc(NC(=O)CSc2nnnn2C2CCCCC2)c(OC)c1`, the inhibition is 1.44% (inactive) in assay [1] and 14.6% (inactive) in assay [2].
Taken in the same sequence, the figures for `COCCN(C(=O)CCC(=O)Nc1nccs1)C(C(=O)NC(C)(C)C)c1ccc(C)cc1` (centres undefined) were 11.2% (inactive) and 5.44% (inactive).
Turning to `CCOc1cccc(NC(=O)C2CCCN(S(=O)(=O)c3ccc(OC)cc3)C2)c1` (centres undefined), the results for the inhibition in assay [1] and in assay [2] were -26.5% (inactive) and -6.98% (inactive), respectively.
On to `Cn1nc(C(C)(C)C)cc1C(=O)N1CCCCC1c1cc(C(=O)Nc2ccccc2Cl)no1` (centres undefined), for which the inhibition in assay [1] is 7.65% (inactive); in assay [2], 13.2% (inactive).
Taken in the same sequence, the figures for `COc1cc2[nH]c(=O)n(CCCCCC(=O)NCCCN3CCCC3=O)c(=O)c2cc1OC` were 7.78% (inactive) and -9.47% (inactive).
Taken in the same sequence, the figures for `COc1cc(F)ccc1-c1csc(C(O)c2ccc(F)c(F)c2)n1` (centres undefined) were -3.93% (inactive) and 10.6% (inactive).
Take `Cc1cccc(C)c1NC(=O)C[n+]1cc(-c2ccccc2)n2c1CCC2`: the inhibition is -22.3% (inactive) in assay [1] and -2.7% (inactive) in assay [2].
On to `CC(C)N=C(NS(=O)(=O)c1ccccc1)C(Cl)(Cl)Cl`, for which the figures for the inhibition in assay [1] and in assay [2] were 7.46% (inactive) and 28.2% (inactive), respectively.
Taken in the same sequence, the figures for `CCn1nc(NS(=O)(=O)c2ccc([N+](=O)[O-])cc2)c2cc3ccc(C)cc3nc21` were 10.1% (inactive) and -26.1% (inactive).
Taken in the same sequence, the figures for `CN1C(=O)C(c2cn(C)c3ccccc23)(c2cn(C)c3ccccc23)c2cc(F)ccc21` were 11.8% (inactive) and -37.4% (inactive).
Taken in the same sequence, the figures for `Cc1ccccc1C(=O)N1CCN(c2ccc(NC(=O)c3ccccc3[N+](=O)[O-])cc2)CC1` were -22% (inactive) and 12.1% (inactive).
Take `Cc1sc(NC(=O)CCCC(=O)O)c(C(N)=O)c1-c1ccccc1`: the values for the inhibition in assay [1] and in assay [2] were 37.1% (active) and 75.5% (active), respectively.
Taken in the same sequence, the figures for `Cc1ccc(C2(CCNCc3ccco3)CCOC(C(C)C)C2)cc1` (centres undefined) were -11.6% (inactive) and -20.8% (inactive).
Taken in the same sequence, the figures for `Nc1cccc(-c2cc3ccccc3oc2=O)c1` were 22.1% (inactive) and 56.9% (active).
In the case of `CCCC(=O)Nc1cccc(NC(=O)c2ccccc2Br)c1`, the inhibition was -0.46% (inactive) in assay [1] and -17.8% (inactive) in assay [2].
Taken in the same sequence, the figures for `N#Cc1c([N+](=O)[O-])cc([N+](=O)[O-])cc1S(=O)(=O)Cc1ccccc1` were 96.4% (active) and 98.5% (active).
Taken in the same sequence, the figures for `[2H]C(CCOS(N)(=O)=O)c1ccc(C(C)(C)C)cc1` (centres undefined) were 13.7% (inactive) and 41.4% (inactive).
Taken in the same sequence, the figures for `CCCc1cc(=O)n2nc(N3CCC(C(=O)N4CCN(c5cccc(OC)c5)CC4)CC3)sc2n1` were -1.33% (inactive) and 17.2% (inactive).
In the case of `COc1ccc(NC(=O)Cc2nnc(SCC(=O)Nc3ccc(F)cc3)n2C)cc1`, the results for the inhibition in assay [1] and in assay [2] were -17.1% (inactive) and -24% (inactive), respectively.
Taken in the same sequence, the figures for `CC(Sc1nnc(CN2CCCC2)n1Cc1ccccc1)C(=O)Nc1ccc(F)cc1` (centres undefined) were 1.17% (inactive) and -5.19% (inactive).
Taken in the same sequence, the figures for `O=c1c2ccccc2sn1-c1ccccc1` were -5.09% (inactive) and -17.8% (inactive).
Taken in the same sequence, the figures for `Cc1cccc(C)c1Nc1nnc(SC(C)C(=O)Nc2c(C)n(C)n(-c3ccccc3)c2=O)s1` (centres undefined) were -15.1% (inactive) and -13.2% (inactive).
Consider `Cc1ccc(S(=O)(=O)N2CCN(C(=O)c3cc4c(C)nn(-c5ccccc5C)c4s3)CC2)cc1`, for which the inhibition was 4.9% (inactive) in assay [1] and 4.62% (inactive) in assay [2].
Taken in the same sequence, the figures for `CC(=O)NCCOc1nc(N2CCCCC2)nc(N2CCCCC2)n1` were 0.94% (inactive) and 12.1% (inactive).
Taken in the same sequence, the figures for `Cc1ccc2c(c1)N(C(C)C(=O)NCc1ccc3c(c1)OCO3)C(=O)CO2` (centres undefined) were -10.5% (inactive) and -19.4% (inactive).
Taken in the same sequence, the figures for `CCOc1ccc(-n2c(C)nc3cc(C(=O)NCC4CCCO4)ccc32)cc1` (centres undefined) were -16.6% (inactive) and -3.58% (inactive).
Regarding `Nc1ccc2oc(-c3cccc4ccccc34)nc2c1`, the inhibition in assay [1] was 38.3% (active); in assay [2] it was 48.8% (active).
Taken in the same sequence, the figures for `Cn1nnnc1Sc1ncnc2scc(-c3ccc(C(F)(F)F)cc3)c12` were 35.2% (inactive) and 44.4% (inactive).

As a reminder, the inhibition is the drop in the measured response relative to a control, in per cent.
